In PubChem BioAssay AID1159580 (chemical genetic matrix, 2015):
Values joined by “and” are separate entries in the source; they are usually repeats but may differ in a detail not shown here. Equal entries are not always repeated. About 2,000 (36%) of roughly 5,500 compounds were called active. Another 18% or so got no clear call; they are omitted. No stated cut-off is given here; in the data, active means normalized growth mostly below about 0.91 (no sharp cut-off); inconclusive means no clear call, values can overlap the other calls; inactive means mostly above about 0.92. The list shows a part of the results.

Test: chemical genetic growth profiling, strain panel (AID 1159580);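 further: tested at 20 µM; growth read once vehicle control cultures reached saturation at 30 °C; 1 = growth at the plate median or of vehicle wells; lower values mean less growth of the strain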
Settings: S. cerevisiae deletion strains, growth OD

Measured: normalized growth

Nc1nc2ncc(CNc3ccc(C(=O)N[C@@H](CCC(=O)O)C(=O)O)cc3)nc2c(=O)[nH]1
inactive: locus YAL021C, strain ccr4, hits give low values 0.993 | locus YAL026C, strain drs2, hits give low values 1.01 | locus YAL030W, strain snc1, hits give low values 0.998 | locus YBL061C, strain skt5, hits give low values 1 | locus YBR009C, strain hhf1, hits give low values 1.01 | locus YBR021W, strain FUR4, hits give low values 1.04 | locus YBR023C, strain chs3, hits give low values 0.995 | locus YBR171W, strain sec66, hits give low values 0.996 | locus YBR229C, strain ROT2, hits give low values 0.992 | locus YBR231C, strain swc5, hits give low values 0.996 | locus YBR279W, strain paf1, hits give low values 0.996 | locus YCL011C, strain gbp2, hits give low values 1 | locus YCL016C, strain dcc1, hits give low values 0.998 | locus YCL029C, strain bik1, hits give low values 0.976 | locus YCL061C, strain MRC1, hits give low values 0.998 | locus YCL069W, strain vba3, hits give low values 1 | locus YCR088W, strain abp1, hits give low values 1 | locus YDL005C, strain med2, hits give low values 1 | locus YDL035C, strain GPR1, hits give low values 0.995 | locus YDL040C, strain nat1, hits give low values 0.995 | locus YDL074C, strain BRE1, hits give low values 0.993 | locus YDL101C, strain DUN1, hits give low values 0.996 | locus YDL185W, strain tfp1, hits give low values 0.956 | locus YDL192W, strain arf1, hits give low values 0.976 | locus YDR001C, strain nth1, hits give low values 0.997 | locus YDR069C, strain doa4, hits give low values 0.999 | locus YDR101C, strain arx1, hits give low values 0.982 | locus YDR137W, strain rgp1, hits give low values 1.03 | locus YDR159W, strain sac3, hits give low values 1.01 | locus YDR162C, strain NBP2, hits give low values 1.02 | locus YDR195W, strain ref2 0.993 | locus YDR297W, strain sur2, hits give low values 0.997 | locus YDR318W, strain mcm21, hits give low values 0.99 | locus YDR334W, strain swr1, hits give low values 1 | locus YDR335W, strain msn5, hits give low values 0.997 | locus YDR388W, hits give low values 0.976 | locus YDR392W, strain spt3, hits give low values 0.941 | locus YDR502C, strain sam2, hits give low values 0.986 | locus YEL003W, strain gim4, hits give low values 1.01 | locus YEL037C, strain rad23, hits give low values 1 | locus YEL061C, strain CIN8 (second series), hits give low values 1 | locus YEL061C, strain CIN8, hits give low values 0.988 | locus YER015W, strain faa2, hits give low values 1 | locus YER016W, strain bim1, hits give low values 1.01 | locus YER110C, hits give low values 0.952 | locus YER111C, strain swi4, hits give low values 0.985 | locus YER155C, strain BEM2 (second series), hits give low values 1.01 | locus YER155C, strain BEM2, hits give low values 0.986 | locus YER167W, strain BCK2, hits give low values 0.99 | locus YFR010W, strain ubp6, hits give low values 1.01 | locus YGL078C, strain dbp3, hits give low values 0.998 | locus YGL086W, strain mad1, hits give low values 0.968 | locus YGL167C, strain pmr1, hits give low values 1 | locus YGL173C, strain kem1, hits give low values 0.996 | locus YGL227W, strain vid30, hits give low values 0.993 | locus YGL240W, strain doc1, hits give low values 1.02 | locus YGL248W, strain PDE1, hits give low values 1.01 | locus YGL253W, strain hxk2, hits give low values 0.993 | locus YGR078C, strain PAC10, hits give low values 1.03 | locus YGR135W, strain pre9, hits give low values 1 | locus YGR252W, strain gcn5, hits give low values 1.21 | locus YHR013C, strain ard1, hits give low values 1 | locus YHR027C, strain rpn1, hits give low values 1 | locus YHR030C, strain SLT2, hits give low values 0.971 and 1.02 | locus YHR079C, strain IRE1 (second series), hits give low values 0.972 | locus YHR079C, strain IRE1, hits give low values 1.03 | locus YHR094C, strain hxt1, hits give low values 0.989 | locus YHR129C, strain ARP1, hits give low values 0.99 | locus YHR142W, strain chs7, hits give low values 0.989 | locus YHR200W, strain rpn10, hits give low values 0.985 | locus YIL066C, strain RNR3, hits give low values 1 | locus YIL073C, strain SPO22, hits give low values 0.922 | locus YIL125W, strain kgd1, hits give low values 0.94 | locus YIR030C, strain dcg1, hits give low values 0.985 | locus YJL092W, strain hpr5, hits give low values 0.995 | locus YJL095W, strain BCK1 (second series), hits give low values 0.992 | locus YJL095W, strain BCK1, hits give low values 1.05 and 1.02 | locus YJL115W, strain asf1, hits give low values 1 | locus YJL129C, strain trk1, hits give low values 0.993 | locus YJL134W, strain LCB3, hits give low values 0.979 | locus YJL154C, strain vps35, hits give low values 1 | locus YJL164C, strain tpk1, hits give low values 0.994 | locus YJL166W, strain qcr8, hits give low values 0.995 | locus YJL168C, strain set2, hits give low values 1.01 | locus YJL187C, strain SWE1 (second series), hits give low values 1.01 | locus YJL187C, strain SWE1, hits give low values 0.999 | locus YJR043C, strain POL32, hits give low values 1.01 | locus YJR066W, strain TOR1, hits give low values 0.959 | locus YKL009W, strain mrt4, hits give low values 0.954 | locus YKL068W, hits give low values 0.98 | locus YKL085W, strain MDH1 (second series), hits give low values 0.981 | locus YKL085W, strain MDH1, hits give low values 0.981 | locus YKL160W, strain elf1, hits give low values 0.987 | locus YKL190W, strain CNB1, hits give low values 0.985 | locus YKR001C, strain vps1, hits give low values 0.975 | locus YKR026C, strain gcn3, hits give low values 1 | locus YKR091W, strain srl3, hits give low values 1 | locus YLL001W, strain dnm1, hits give low values 0.967 | locus YLL026W, hits give low values 0.997 | locus YLL041C, strain sdh2, hits give low values 0.998 | locus YLR027C, strain aat2, hits give low values 1 | locus YLR039C, strain RIC1, hits give low values 0.987 | locus YLR058C, strain SHM2, hits give low values 0.991 | locus YLR102C, strain apc9, hits give low values 0.957 | locus YLR113W, strain HOG1, hits give low values 1.02 | locus YLR221C, strain rsa3, hits give low values 0.995 | locus YLR258W, strain gsy2, hits give low values 0.998 | locus YLR262C, strain YPT6 (second series), hits give low values 0.998 | locus YLR262C, strain YPT6, hits give low values 1 | locus YLR268W, strain sec22, hits give low values 0.963 | locus YLR320W, strain mms22, hits give low values 0.992 | locus YLR330W, strain CHS5, hits give low values 0.979 | locus YLR342W, strain FKS1 (second series), hits give low values 1.01 | locus YLR342W, strain FKS1, hits give low values 0.995 | locus YLR357W, strain rsc2, hits give low values 1.01 | locus YLR370C, strain arc18, hits give low values 0.994 | locus YLR371W, strain rom2, hits give low values 0.98 | locus YLR384C, strain iki3, hits give low values 1.01 | locus YLR418C, strain cdc73, hits give low values 1.04 | locus YML016C, strain PPZ1, hits give low values 0.989 | locus YML032C, strain rad52, hits give low values 0.985 | locus YML120C, strain ndi1, hits give low values 0.995 | locus YML124C, strain tub3, hits give low values 0.991 | locus YMR058W, strain fet3, hits give low values 1 | locus YMR078C, strain ctf18, hits give low values 0.982 | locus YMR125W, strain sto1, hits give low values 0.993 | locus YMR129W, hits give low values 1 | locus YMR205C, strain PFK2, hits give low values 0.992 | locus YMR223W, strain ubp8, hits give low values 0.998 | locus YMR231W, strain pep5, hits give low values 1 | locus YMR263W, strain SAP30, hits give low values 0.995 | locus YMR307W, strain GAS1, hits give low values 1.19 | locus YNL067W, strain RPL9B, hits give low values 1.02 | locus YNL071W, strain lat1, hits give low values 1 | locus YNL153C, strain GIM3, hits give low values 1.03 | locus YNL183C, strain NPR1, hits give low values 0.947 | locus YNL209W, strain ssb2, hits give low values 0.998 | locus YNL233W, strain BNI4, hits give low values 1.03 | locus YNL248C, strain rpa49, hits give low values 0.994 | locus YNL250W, strain rad50, hits give low values 0.981 | locus YNL271C, strain bni1, hits give low values 0.997 | locus YNL298W, strain CLA4, hits give low values 0.989 | locus YNL307C, strain MCK1, hits give low values 0.98 | locus YNL322C, strain KRE1 (second series), hits give low values 0.998 | locus YNL322C, strain KRE1, hits give low values 0.987 | locus YNR049C, strain mso1, hits give low values 0.999 | locus YNR052C, strain pop2, hits give low values 0.994 | locus YOL012C, strain htz1 0.994 | locus YOL147C, strain pex11, hits give low values 0.985 | locus YOR001W, strain rrp6, hits give low values 0.984 | locus YOR061W, strain CKA2, hits give low values 0.99 | locus YOR069W, strain VPS5, hits give low values 0.981 | locus YOR070C, strain gyp1, hits give low values 0.996 | locus YOR080W, strain dia2, hits give low values 1 | locus YOR083W, strain WHI5, hits give low values 0.985 | locus YOR106W, strain vam3, hits give low values 1.02 | locus YOR136W, strain idh2, hits give low values 0.987 | locus YOR144C, strain elg1, hits give low values 0.987 | locus YOR184W, strain ser1, hits give low values 0.963 | locus YOR231W, strain MKK1, hits give low values 1.03 | locus YOR265W, strain rbl2, hits give low values 1.01 | locus YOR270C, strain vph1, hits give low values 0.99 | locus YOR290C, strain snf2, hits give low values 1.02 | locus YOR316C, strain cot1, hits give low values 0.988 | locus YPL051W, strain arl3, hits give low values 0.997 | locus YPL078C, strain atp4, hits give low values 0.996 | locus YPL106C, strain sse1, hits give low values 0.963 | locus YPL240C, strain hsp82, hits give low values 0.985 | locus YPL256C, strain CLN2, hits give low values 1.02 | locus YPR119W, strain clb2, hits give low values 0.976 | locus YPR141C, strain kar3, hits give low values 0.979 | locus YPR163C, strain tif3, hits give low values 0.993 | locus YPR167C, strain met16, hits give low values 0.97 | strain wtn01, hits give low values 0.971
